Our source for the inhibition values is PubChem BioAssay AID1022 (Emory University Molecular Libraries Screening Center, 2008).

“And” between values parts separate entries of the source, which are not always exact repeats. Equal entries are not always repeated. The whole screen tested about 220,000 compounds, of which about 3,300 (1.5%) were called active.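 The calls were made as follows: active = compounds that cut the protein-peptide binding signal by more than 50% relative to plate controls in a single-dose test; inactive = the rest.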 Many of the other results were omitted from the sample, so actives are more common in it than they were. More than one record can exist for a structure, and the calls need not agree.

The target in the test is Induced myeloid leukemia cell differentiation protein Mcl-1 (Homo sapiens) (UniProt Q07820). In words: Mcl-1/Noxa binding inhibitors, primary screen, biochemical, TR-FRET, 1536-well (AID 1022).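 Also: His-tagged Mcl-1 with rhodamine Noxa BH3 peptide and terbium anti-His antibody; 0% = Mcl-1 plus Noxa peptide wells and 100% = peptide-only wells.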 Conditions: TR-FRET Mcl-1/Noxa peptide binding, 2 h; at 21.7 µM; stronger effect = higher value. A general note: Time-resolved FRET reads energy transfer from a long-lived donor to a nearby acceptor.
Chain of Induced myeloid leukemia cell differentiation protein Mcl-1 (Homo sapiens) (Q07820 whole entry, looked up): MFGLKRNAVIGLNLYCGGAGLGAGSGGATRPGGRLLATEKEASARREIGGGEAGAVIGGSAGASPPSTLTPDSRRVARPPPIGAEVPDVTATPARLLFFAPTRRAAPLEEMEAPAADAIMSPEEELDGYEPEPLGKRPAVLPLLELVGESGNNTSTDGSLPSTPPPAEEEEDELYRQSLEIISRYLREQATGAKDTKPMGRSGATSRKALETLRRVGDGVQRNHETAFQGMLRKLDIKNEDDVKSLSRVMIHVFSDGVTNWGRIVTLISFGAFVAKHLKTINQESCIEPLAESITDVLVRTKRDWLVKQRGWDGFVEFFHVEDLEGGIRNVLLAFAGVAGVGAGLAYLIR
Take `Cc1ccc(/C=N/NC(=S)Nc2cccc(S(=O)(=O)N(C)C)c2)o1`: the inhibition (in general, the relative decrease from the control value, in per cent) was -90.2% (inactive).
The result for `COC(=O)c1sc(=S)n(-c2ccccc2)c1N` reads 16.2% (inactive); that for `O=C(CNC(=O)COc1ccccc1)NCCc1ccccn1`, 23.7% (inactive).
With `CN(C)c1ccc(/C=N/N(Cc2ccccc2)c2ccccc2)cc1` the figure was 95.7% (active); with `COc1ccc(OC)c(Nc2nc3ccccc3n3cnnc23)c1`, 16.9% (inactive).
With `Cc1ccc(NC(=S)NC(=O)/C=C/c2ccc(Cl)cc2)cc1` the figure was 3.6% (inactive); with `NC(=O)[C@H]1CC2(CC(c3cccc(NC(=O)[C@H]4CCC(=O)N4)c3)=NO2)CN1C(=O)c1ccccc1C(=O)c1ccccc1` (some centres not stated), 3.36% (inactive); with `COc1ccc(Cc2nnc(NC(=O)Cc3cccs3)s2)cc1`, 101% (active).
Consider `CCc1ccc(NC(=O)Cn2nc(C)c([N+](=O)[O-])c2C)cc1`, for which the inhibition was 3.69% (inactive).
The result for `N#Cc1c(N2CCCCC2)nc(N)c2c(N)nc(SCC(=O)O)cc12` reads 57.7% (active); that for `O=C(COC(=O)/C=C/c1ccc2c(c1)OCO2)NC1CCS(=O)(=O)C1` (configuration not stated), 16% (inactive).
The result for `CC(=O)Nc1ccc(NC(=S)NC(=O)/C=C/c2ccccc2)cc1` reads 3.86% (inactive); that for `Brc1ccc2c(c1)[C@H]1OCC[C@H]1[C@@H](c1cccs1)N2`, -3.81% (inactive); that for `O=C(NCc1ccccc1Cl)NC(=O)c1csc([N+](=O)[O-])c1`, -17.3% (inactive).
The result for `COc1cc(/C=N\Nc2nc(-c3cccs3)c(NC(C)=O)s2)ccc1O` reads 95.2% (active).
With `CC1CN(c2nc(Nc3ccccc3)nc(N)c2[N+](=O)[O-])CC(C)O1` (configuration not stated), the inhibition is -24.5% (inactive).
As for `CC(C)Oc1ccc(CCC(=O)NNC(=S)NCc2ccccc2)cc1`, the inhibition was 0.21% (inactive).
Take `Cc1ccc(Cn2c(NC(=O)c3ccco3)nc3ccccc32)cc1`: the inhibition was 1.28% (inactive).
With `CC(=O)N1N=C(c2ccncc2)OC1(Cc1ccccc1)Cc1ccccc1` the figure was 5.2% (inactive).
The result for `Cc1cc(NCc2cccnc2)no1` reads -9.18% (inactive).
With `O=C1CC(Sc2ncn[nH]2)C(=O)N1c1ccccc1` (configuration not stated) the figure was 54.4% (active).
As for `O=C(Nc1ccccc1C(F)(F)F)N1CCCC1c1cccnc1` (configuration not stated), the inhibition is -4.25% (inactive).
In the case of `Cc1ccc(NS(=O)(=O)c2ccc(N/N=C/c3ccccc3OCC(=O)O)c([N+](=O)[O-])c2)c(C)c1`, the inhibition is 56.7% (active).
Regarding `CCn1c(-c2cc(OC)ccc2OC)csc1=Nc1c(C)n(C)n(-c2ccccc2)c1=O`, the inhibition was 10.7% (inactive).
Consider `CSC1=N/C(=C\c2ccc3c(c2)OCO3)C(=O)S1`, for which the inhibition is 5.49% (inactive).
The result for `CCN1C(=O)/C(=C2/Sc3ccccc3N2CCCS(=O)(=O)O)SC1=S` reads 23% (inactive) and 61.3% (active); that for `CN(CC(=O)NCCc1ccccn1)S(=O)(=O)c1ccc(Cl)cc1`, 0.36% (inactive); that for `O=C(Cc1cccs1)Nc1nnc(C2CC2)s1`, -2.68% (inactive).
The result for `Brc1ccc(CSc2ccc(-c3ccco3)nn2)cc1` reads 5.62% (inactive).
Consider `CCN1CCN(C(c2cccnc2)c2cc(Cl)c3cccnc3c2O)CC1` (configuration not stated), for which the inhibition was 34% (inactive).
With `CCOC(=O)C1(S(=O)(=O)c2ccccc2)CCN(Cc2ccccc2)CC1` the figure was 10.4% (inactive); with `Cc1ccc(C2Nc3ccccc3C(=O)N2CCN2CCNC2=O)cc1` (configuration not stated), -12.9% (inactive); with `NCC(=O)c1cccc2ccc[n+]([O-])c12`, 17.5% (inactive).
For the compound `C/C(=C\c1ccco1)C1Nc2cccc3cccc(c23)N1`, the inhibition was 74.9% (active).
With `CCc1nnc(NC(=O)c2sc3nc(C)cc(COC)c3c2N)s1`, the inhibition is 22.4% (inactive).
The result for `CCNc1nc(-c2cc3ccccc3o2)cs1` reads 37.2% (inactive); that for `Cc1ccc2c(c1)c1ncn(Cc3ccc(F)cc3)c(=O)c1n2C`, -20.4% (inactive); that for `CC(C)Cc1ccc(C(C)C(=N)N)cc1` (configuration not stated), 4.15% (inactive).
`COc1ccc2nc(Nc3nc4ccc(NC(C)=O)cc4s3)sc2c1`: the inhibition is 70.9% (active).
With `CCNC(=O)CCc1nc(-c2ccc(C)cc2)no1`, the inhibition was -1.4% (inactive).
With `COc1cc(C=O)ccc1Oc1nnnn1-c1ccccc1` the figure was -17.8% (inactive); with `CCOC(=O)c1c(NC(=S)NC)sc2c1CCCC2`, 11.9% (inactive).
With `O=[N+]([O-])C(=c1ccc2c(c1)N1C3=C(CCCC3)CC3CCCCC31N=2)[N+](=O)[O-]` (configuration not stated) the figure was 99.2% (active); with `Cn1cccc1/C=C1\SC(=S)N(NC(=O)c2ccc(Cl)cc2)C1=O`, 18.5% (inactive).
The result for `Cc1c(NC(=O)CN2C(=O)C(=O)N(Cc3ccccc3)C2=O)c(=O)n(-c2ccccc2)n1C` reads 8.51% (inactive).
`O=c1c(/C=N/O)coc2ccc(Cl)cc12`: the inhibition was 4.15% (inactive).
With `CNc1nc(Nc2ccc(C)c(Cl)c2)nc(N)c1[N+](=O)[O-]` the figure was 26.8% (inactive).
The result for `O=C(Nc1ccccc1)c1nnsc1S(=O)(=O)c1ccc(Cl)cc1` reads 68.7% (active); that for `CC(C)OP(=O)(OC(C)C)C(Nc1ccccc1)c1cccc([N+](=O)[O-])c1` (configuration not stated), 6.5% (inactive); that for `C/C=C(/C)C(=O)Nc1cccc(C2=NOC3(C2)C[C@@H](C(N)=O)N(C(=O)C2(C)CC2)C3)c1` (some centres not stated), 10.3% (inactive).
With `Cc1nc(-c2ccc(Cl)cc2)sc1C(=O)CBr` the figure was 61% (active).
With `Cc1nc2c(ncn2-c2ccccc2)c(=O)n1NC(=O)CN1CCCC1`, the inhibition is 1.52% (inactive).
